These results are taken from PubChem BioAssay (Tox21).

A short description of experiment [1]: Nuclear factor erythroid 2-related factor 2/antioxidant responsive element (Nrf2/ARE) small molecule agonists: qHTS cell viability counter screen in human keratinocytes (AID 1919968; active = well fitted curve in the direction sought with a large enough effect in the repeat runs; an effect the other way counts as inactive or inconclusive; note: nearly all actives have a fitted effect of over 55% in size). In a few lines: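 Seed 1,500 KeratinoSens cells per well, then incubate 5 h at 37 C/5% CO2. Add compounds in DMSO and incubate 23 h. Add CellTiter-Fluor, wait 1 h and read fluorescence.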
For orientation: qHTS replaces the single test concentration by a dilution series.

The nature of experiment [2]: Nuclear factor erythroid 2-related factor 2/antioxidant responsive element (Nrf2/ARE) small molecule agonists: luciferase reporter gene qHTS assay in human keratinocytes (AID 1919969). Note: nearly all actives have a fitted effect of over 35% in size. Note: potency is the fitted concentration of half-maximal effect. A general note: Reporter assays use an easily measured gene product as a stand-in for the process of interest.
The target of experiment [3] is Gonadotropin-releasing hormone receptor (Homo sapiens) (UniProt P30968). In words: Human gonadotropin-releasing hormone receptor (GnRHR) small molecule agonists, calcium flux assay in GnRHR-HEK293 cells (AID 1920063). Note: nearly all actives have a fitted effect of over 35% in size. The gist of the method: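 Cells: HEK293 stably expressing human GnRHR. Steps: overnight (18 h) culture, 1 h calcium dye loading at 37 C, compound addition, kinetic fluorescence read at 480/540 nm. Each compound tested at 15 concentrations in triplicate.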
On the technique in general: Calcium assays in cells follow changes in intracellular calcium, usually with a dye or a luminescent sensor.

The target of experiment [4] is KiSS-1 receptor (Homo sapiens) (UniProt Q969F8). Nature of the experiment: Human kisspeptin (KISS1R) small molecule agonists, calcium flux assay in KISS1R-HEK293 cells (AID 1920064; active = well fitted curve in the direction sought with a large enough effect in the repeat runs; an effect the other way counts as inactive or inconclusive). In a few lines: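 Cells plated and incubated 18 h; dye added, 1 h at 37 C; compounds in DMSO pinned in; signal read at 480/540 nm every second for 3 min. Each compound tested at 15 concentrations in triplicate.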

Experiment [5] in a line: G protein-coupled receptor (GPCR) small molecule agonists, calcium flux assay: HEK293 wild type cell line counter screen (AID 1920065). The gist of the method: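 Counter-screen of the Tox21 10K library for non-specific calcium release: dye-loaded cells received compounds in DMSO and were monitored by kinetic fluorescence (480/540 nm, 3 min). Fifteen concentrations, run in triplicate.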

Experiment [6] in a line: p53 small molecule agonists, cell-based qHTS assay with human liver microsomes (AID 1963577).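 Note: p53 response element beta-lactamase reporter cells with liver microsomes plus NADPH.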 In a few lines: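 With metabolic activation: human liver microsomes (0.5 mg/mL final) plus NADPH (0.5 mg/mL final) added alongside compounds to p53RE-bla cells; 16 h 37 C exposure; beta-lactamase read by LiveBLAzer fluorescence.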
The nature of experiment [7]: p53 small molecule agonists, cell-based qHTS assay with human liver microsomes: qHTS cell viability counter screen (AID 1963579). Note: nearly all actives have a fitted effect of over 45% in size. In a few lines: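 Metabolic activation used human liver microsomes and NADPH, both 0.5 mg/mL final, over 16 hours at 37 C on p53RE-bla cells (4,000/well). Cytotoxicity measured by CellTiter-Glo luminescence, 30 min at room temperature.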
Experiment [8] is described as follows: p53 small molecule agonists, cell-based qHTS assay: qHTS cell viability counter screen (AID 1963581). Note: nearly all actives have a fitted effect of over 45% in size. In a few lines:
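Cells: HCT-116 with p53 response element-driven beta-lactamase. Treatment: 16 h, 37 C, compounds in DMSO. Read: CellTiter-Glo luminescence after 30 min RT.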

Experiment [9] in a line: p53 small molecule agonists, cell-based qHTS assay (AID 1963582; active = well fitted activation curve with a large enough effect in the signal ratio in the repeat runs, not every such curve was filed as active; the % refers to the signal ratio). The gist of the method:
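Quantitative HTS in p53RE-bla cells: after a 5 h settling period, compounds delivered in DMSO were left on cells for 16 h at 37 C, and reporter induction was measured as fluorescence following 2 h substrate loading.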

Experiment [10] is described as follows: cAMP Responsive Elements (CRE) small molecule agonists, cell-based qHTS assay (AID 1963590). In a few lines:
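Agonist mode qHTS in CRE-bla HEK 293T cells: compounds dosed from DMSO for 3 h at 37 C/5% CO2, followed by LiveBLAzer B/G FRET substrate for 2 h at room temperature.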

Experiment [11] is described as follows: cAMP Responsive Elements (CRE) small molecule antagonists, cell-based qHTS assay (AID 1963591; active = well fitted inhibition curve with a large enough effect in the signal ratio in the repeat runs, not every such curve was filed as active; the % refers to the signal ratio). The gist of the method:
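Antagonist mode: test compounds are co-incubated with the adenylyl cyclase activator NKH477 (0.25 uM final) on CRE-bla HEK293T cells for 3 h at 37 °C, followed by LiveBLAzer substrate loading.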

In experiment [12] the target is Beta-2 adrenergic receptor (Homo sapiens) (UniProt P07550). Nature of the experiment: Adrenergic beta2 receptor (ADRB2) small molecule antagonists, cell-based qHTS assay (AID 1963592). Note: series mostly up to about 92 µM; nearly all actives have a fitted effect of over 50% in size. In a few lines: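 Cells (CHO, stable ADRB2 overexpression) incubated 18-20hr at 37C; compounds added from DMSO; agonist mix (1nM isoproterenol, 100uM IBMX, 25uM Ro-20-1724) added; 0.5hr RT; d2-cAMP and anti-cAMP-cryptate added; 1hr RT; 665/615 nm read.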

The target is the same in experiment [13]. In words: Adrenergic beta2 receptor (ADRB2) small molecule agonists, cell-based qHTS assay (AID 1963593).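 Note: CHO cells stably overexpressing human ADRB2.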 The gist of the method: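 CHO cells stably over-expressing ADRB2 were plated overnight at 37C, then dosed with compounds plus a stimulation mix containing 100uM IBMX and 25uM Ro-20-1724 for 0.5hr at room temperature. cAMP was measured by HTRF competition, 1hr.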

For experiment [14], the target named is D(2) dopamine receptor (Homo sapiens) (UniProt P14416). Nature of the experiment: Dopamine D2 receptor (DRD2) small molecule agonists, cell-based qHTS assay (AID 1963594). Note: nearly all actives have a fitted effect of over 35% in size. In a few lines:
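HEK293 cells stably expressing DRD2 were cultured 24 h at 37 C, then given Ro20-1724 (0.1 mM final) and compounds for 10 min at room temperature. NKH477 (200nM) was then added for 30 min. cAMP was read by HTRF.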

Experiment [15] has the same target. In words: Dopamine D2 receptor (DRD2) small molecule antagonists, cell-based qHTS assay (AID 1963595; active = well fitted inhibition curve with a large enough effect in the signal ratio in the repeat runs, with a control signal flat; the % refers to the signal ratio). In a few lines: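 DRD2-HEK293; 0.1 mM Ro20-1724; cpd 10 min RT; NKH477 200 nM + quinpirole 12 nM, 30 min RT; HTRF cAMP (cAMP-d2/anti-cAMP cryptate), 665/620 nm ratio after 1 h.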
The nature of experiment [16]: p53 small molecule agonists, cell-based qHTS assay with rat liver microsomes: qHTS cell viability counter screen (AID 1963580). Note: nearly all actives have a fitted effect of over 45% in size. In a few lines:
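p53RE-bla HCT-116 cells (4,000/well) rested 5 h at 37 C, then given Tox21 compounds in DMSO with rat liver microsomes (0.5 mg/mL final) plus NADPH (0.5 mg/mL final) for 16 h at 37 C. Viability read by CellTiter-Glo luminescence after 30 min at room temperature.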

Experiment [17] concerns the target 5-hydroxytryptamine receptor 2A (Homo sapiens) (UniProt P28223). Nature of the experiment: 5-hydroxytryptamine receptor 2A (HTR2A) small molecule antagonists, cell-based qHTS assay (AID 1963586). Note: nearly all actives have a fitted effect of over 45% in size. The gist of the method:
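Antagonist-mode intracellular calcium assay: DOI (4 nM) added after 5 min compound pre-incubation at room temperature to dye-loaded HTR2A-CHO cells. Fluorescence followed for 3 min, sampled every second.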

The target is the same in experiment [18]. Nature of the experiment: 5-hydroxytryptamine receptor 2A (HTR2A) small molecule agonists, cell-based qHTS assay (AID 1963587). Note: nearly all actives have a fitted effect of over 30% in size. In a few lines: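 HTR2A-CHO cells, plated 18 h at 37 C/5% CO2, dye-loaded 1 h at 37 C; compounds in DMSO added by pin tool (agonist mode). Intracellular calcium flux read as kinetic fluorescence on FDSS over 2 min at 1 s intervals.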

Experiment [19] addresses Muscarinic acetylcholine receptor M1 (Homo sapiens) (UniProt P11229). In words: Cholinergic receptor muscarinic 1 (CHRM1) small molecule antagonists, cell-based qHTS assay (AID 1963588). Note: nearly all actives have a fitted effect of over 40% in size. In a few lines: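 CHRM1-CHO calcium-flux assay, antagonist mode. Cells were seeded 18 h, dye-loaded 1 h at 37 C and given compound for 5 min at RT, then acetylcholine was added at 50nM. FDSS fluorescence was read 3 min; 15 concentrations, three runs.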

Experiment [20] shares this target. Nature of the experiment: Cholinergic receptor muscarinic 1 (CHRM1) small molecule agonists, cell-based qHTS assay (AID 1963589). Note: nearly all actives have a fitted effect of over 35% in size. The gist of the method:
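Agonist-mode qHTS in CHO cells stably carrying human muscarinic M1. Intracellular calcium is tracked by fluorescence every second after compound transfer; each compound runs at 15 concentrations in three independent runs.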

Several values for one entry are separate records, joined by “and”; a condition that tells them apart may be missing. Equal values may be shown once. Inconclusive results are not listed. Activity calls are given as the source filed them. Unless noted, calls come from the whole dose curve.

Chain of Muscarinic acetylcholine receptor M1 (Homo sapiens) (P11229 whole entry, looked up): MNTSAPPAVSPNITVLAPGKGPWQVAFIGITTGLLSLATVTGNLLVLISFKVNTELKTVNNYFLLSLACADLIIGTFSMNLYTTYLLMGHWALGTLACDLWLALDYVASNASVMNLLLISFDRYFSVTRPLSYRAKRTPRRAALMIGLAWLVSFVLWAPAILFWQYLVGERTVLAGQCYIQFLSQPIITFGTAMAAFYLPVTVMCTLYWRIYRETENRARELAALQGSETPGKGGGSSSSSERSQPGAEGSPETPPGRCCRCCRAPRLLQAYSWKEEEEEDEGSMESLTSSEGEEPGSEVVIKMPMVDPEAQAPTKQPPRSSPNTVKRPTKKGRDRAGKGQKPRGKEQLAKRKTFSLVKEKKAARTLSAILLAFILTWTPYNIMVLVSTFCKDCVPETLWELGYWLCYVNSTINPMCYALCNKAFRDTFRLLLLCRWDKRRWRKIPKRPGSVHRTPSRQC
Chain of KiSS-1 receptor (Homo sapiens) (Q969F8 whole entry, looked up): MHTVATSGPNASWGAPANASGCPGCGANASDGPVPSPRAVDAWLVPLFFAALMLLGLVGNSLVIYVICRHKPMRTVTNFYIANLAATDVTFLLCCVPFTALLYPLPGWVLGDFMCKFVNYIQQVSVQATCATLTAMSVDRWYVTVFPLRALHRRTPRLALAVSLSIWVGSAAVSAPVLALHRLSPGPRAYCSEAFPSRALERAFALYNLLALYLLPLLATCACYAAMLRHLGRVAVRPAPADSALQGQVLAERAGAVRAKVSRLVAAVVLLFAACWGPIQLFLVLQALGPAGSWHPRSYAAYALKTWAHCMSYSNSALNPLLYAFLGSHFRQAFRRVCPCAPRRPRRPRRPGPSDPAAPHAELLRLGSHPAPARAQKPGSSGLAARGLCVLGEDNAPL
Chain of Beta-2 adrenergic receptor (Homo sapiens) (P07550 whole entry, looked up): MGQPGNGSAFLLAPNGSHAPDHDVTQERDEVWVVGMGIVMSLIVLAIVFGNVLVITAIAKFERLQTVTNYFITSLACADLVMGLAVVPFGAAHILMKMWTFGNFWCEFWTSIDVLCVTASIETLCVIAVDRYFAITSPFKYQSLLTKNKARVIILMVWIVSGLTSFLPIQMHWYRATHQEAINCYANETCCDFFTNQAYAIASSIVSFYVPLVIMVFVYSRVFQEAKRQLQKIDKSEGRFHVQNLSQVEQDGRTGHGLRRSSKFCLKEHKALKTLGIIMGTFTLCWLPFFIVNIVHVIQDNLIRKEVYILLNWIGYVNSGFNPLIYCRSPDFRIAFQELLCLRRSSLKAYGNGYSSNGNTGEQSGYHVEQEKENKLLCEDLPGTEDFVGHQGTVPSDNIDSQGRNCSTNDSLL
Chain of 5-hydroxytryptamine receptor 2A (Homo sapiens) (P28223 whole entry, looked up): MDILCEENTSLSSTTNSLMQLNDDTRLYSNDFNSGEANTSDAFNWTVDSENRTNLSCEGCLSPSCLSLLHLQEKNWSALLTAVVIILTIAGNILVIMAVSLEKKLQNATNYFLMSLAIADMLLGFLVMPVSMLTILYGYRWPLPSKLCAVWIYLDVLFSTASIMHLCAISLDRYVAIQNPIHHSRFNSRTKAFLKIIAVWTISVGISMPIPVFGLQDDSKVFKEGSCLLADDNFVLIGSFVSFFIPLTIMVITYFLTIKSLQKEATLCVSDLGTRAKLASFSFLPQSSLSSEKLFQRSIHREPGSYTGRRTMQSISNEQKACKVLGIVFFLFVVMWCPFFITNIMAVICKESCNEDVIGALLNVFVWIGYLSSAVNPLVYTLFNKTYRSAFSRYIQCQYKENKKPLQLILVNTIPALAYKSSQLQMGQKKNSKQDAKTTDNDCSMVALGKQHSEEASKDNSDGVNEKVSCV
Chain of D(2) dopamine receptor (Homo sapiens) (P14416 whole entry, looked up): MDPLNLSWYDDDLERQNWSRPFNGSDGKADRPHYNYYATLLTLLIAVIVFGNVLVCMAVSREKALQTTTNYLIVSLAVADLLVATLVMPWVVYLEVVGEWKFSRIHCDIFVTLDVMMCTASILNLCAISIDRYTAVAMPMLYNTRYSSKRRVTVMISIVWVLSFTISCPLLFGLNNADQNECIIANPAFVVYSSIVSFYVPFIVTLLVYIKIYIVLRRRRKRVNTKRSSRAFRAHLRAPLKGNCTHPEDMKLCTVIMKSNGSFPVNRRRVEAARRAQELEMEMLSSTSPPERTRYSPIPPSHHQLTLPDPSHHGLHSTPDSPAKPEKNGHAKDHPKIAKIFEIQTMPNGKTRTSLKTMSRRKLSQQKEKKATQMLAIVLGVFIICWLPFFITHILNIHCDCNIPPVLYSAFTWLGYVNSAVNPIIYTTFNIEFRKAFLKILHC
Chain of Gonadotropin-releasing hormone receptor (Homo sapiens) (P30968 whole entry, looked up): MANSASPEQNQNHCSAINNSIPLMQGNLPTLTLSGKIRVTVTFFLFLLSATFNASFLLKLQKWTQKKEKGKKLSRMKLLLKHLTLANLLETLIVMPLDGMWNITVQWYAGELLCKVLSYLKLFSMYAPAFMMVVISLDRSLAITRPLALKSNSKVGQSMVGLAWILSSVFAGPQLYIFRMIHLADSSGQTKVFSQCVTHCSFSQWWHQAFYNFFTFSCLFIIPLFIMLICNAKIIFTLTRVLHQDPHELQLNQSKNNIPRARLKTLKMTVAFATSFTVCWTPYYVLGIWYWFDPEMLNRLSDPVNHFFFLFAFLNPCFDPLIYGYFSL

As for `CC12CCC(CC1)C(C)(C)O2`, the Potency result in experiment [1], in experiment [2], in [3], in [4], in experiment [5] and in experiment [6] was “inactive” throughout. Besides, the Potency result in experiment [7], in [8], in [9], in [10], in experiment [11] and in [12] was “inactive” in each case. Besides, the Potency result in experiment [13], in [14] and in [15] was “inactive” in each case.

As for `C[Si](C)(C)N[Si](C)(C)C`, the Potency result in experiment [1], in experiment [2], in experiment [3], in experiment [4], in experiment [5] and in experiment [6] was “inactive” each time. Also, the Potency result in experiment [16], in experiment [8], in experiment [9], in [17], in experiment [18] and in experiment [19] was “inactive” in each case. Besides, the Potency entry in experiment [20], in experiment [10], in experiment [11], in experiment [12], in [13] and in experiment [14] was “inactive” each time. Further, the Potency result in [15] was “inactive”.

Consider `COC(=O)C(C)Oc1ccc(Oc2ncc(C(F)(F)F)cc2Cl)cc1` (configuration not stated), for which the Potency entry in experiment [1], in experiment [2], in [3], in [4], in experiment [5] and in experiment [6] was “inactive” throughout. Besides, the Potency result in [7], in [16], in [8], in experiment [9], in [17] and in experiment [18] was “inactive” in each case. Besides, the Potency result in experiment [19], in experiment [20], in [10], in experiment [11], in experiment [12] and in experiment [14] was “inactive” throughout. Also, the Potency entry in experiment [15] is “inactive”.

Regarding `O=Cc1ccc(CO)o1`, the Potency entry in [1], in [2], in experiment [3], in [4], in experiment [5] and in experiment [6] was “inactive” each time. The Potency result in experiment [7], in experiment [16], in experiment [8], in experiment [9], in experiment [17] and in experiment [18] was “inactive” each time. Besides, the Potency entry in experiment [19], in experiment [20], in experiment [10], in experiment [11], in experiment [12] and in experiment [13] was “inactive” throughout. In addition, the Potency result in [14] and in experiment [15] was “inactive” throughout.

On to `Brc1ccc(Oc2ccc(Br)cc2)cc1`, for which the Potency result in [1], in experiment [2], in experiment [3], in experiment [4], in experiment [5] and in [6] was “inactive” in each case. Moreover, the Potency entry in [7], in [16], in [8], in [9], in experiment [17] and in [18] was “inactive” throughout. Also, the Potency result in [19], in experiment [20], in experiment [10], in experiment [11], in [12] and in experiment [13] was “inactive” in each case. For the same molecule, the Potency entry in [14] and in experiment [15] was “inactive” in each case.

With `Cc1ccc(C)c(O)c1`, the Potency entry in [1], in experiment [2], in experiment [3], in experiment [4], in [5] and in experiment [6] was “inactive” throughout. Also, the Potency result in experiment [16], in experiment [8], in [9], in experiment [17], in [18] and in experiment [19] was “inactive” in each case. Besides, the Potency result in experiment [20], in [10], in experiment [11], in experiment [12], in [13] and in [14] was “inactive” in each case. In addition, in [15], the Potency result was “inactive”.

For the molecule `O=c1n(CC2CO2)c(=O)n(CC2CO2)c(=O)n1CC1CO1` (configuration not stated), the Potency result in [1], in [3], in [4], in [5], in experiment [6] and in [16] was “inactive” in each case. For the same molecule, the Potency result in [8], in experiment [17], in [18], in experiment [19], in [20] and in [12] was “inactive” throughout. The Potency entry in experiment [14] and in experiment [15] was “inactive” each time. Also, the Potency in experiment [2] is 60.8 µM (active) and 68.6 µM (active).
